About 5,800 (36%) of roughly 16,000 compounds were called active. Another 23% or so got no clear call; they are omitted. The list shows a part of the results. A number with no mark means an inactive call. Calls come from the whole dose curve; as a rule, active = well fitted curve in the direction sought with a large enough effect; inconclusive = small, poorly fitted or top-dose-only effect, or effect the other way; inactive = no such curve, though single readings can be large or run the other way.
Target: Cytochrome P450 2C19 (Homo sapiens) (UniProt P33261)
Sequence (P33261 whole entry, looked up): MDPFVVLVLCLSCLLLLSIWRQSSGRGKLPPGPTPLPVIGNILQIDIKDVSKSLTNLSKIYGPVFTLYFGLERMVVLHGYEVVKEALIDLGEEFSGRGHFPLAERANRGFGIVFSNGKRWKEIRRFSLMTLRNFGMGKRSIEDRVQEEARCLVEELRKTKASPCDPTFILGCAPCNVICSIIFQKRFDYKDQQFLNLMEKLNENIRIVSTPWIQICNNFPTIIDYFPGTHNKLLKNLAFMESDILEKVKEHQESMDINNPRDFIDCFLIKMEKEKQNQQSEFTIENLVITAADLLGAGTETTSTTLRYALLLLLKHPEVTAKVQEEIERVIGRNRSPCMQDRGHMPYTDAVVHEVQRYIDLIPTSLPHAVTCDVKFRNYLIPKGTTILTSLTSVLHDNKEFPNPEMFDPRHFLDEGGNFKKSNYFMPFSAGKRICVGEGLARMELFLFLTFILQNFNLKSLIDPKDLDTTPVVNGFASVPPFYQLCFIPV
Assay: Cytochrome panel assay with activity outcomes
Conditions: recombinant CYP, pro-luciferin dealkylation, luminescence, p450-cyp2c19; series mostly up to 57.1 µM
% is set by controls: 0 for no effect and ±100 for the full control effect.

**Q.** Which activity, negative = inhibition does the source give for `Cc1cc2nc3[nH]c4c(Cl)cc(Cl)cc4c3nc2cc1C` here?
**A.** 32.6% [at 11.4 µM]

**Q.** `CC(=O)Nc1nc2ccccc2n1Cc1ccccc1` was tested. Which AC50 did it give?
**A.** 22.4 µM (active)

**Q.** Which AC50 does the source give for `O=C(OCc1nc2ccccc2[nH]1)C12CC3CC(CC(C3)C1)C2` here?
**A.** 2.51 µM (active)

**Q.** `CC1(O)c2ccccc2C(=O)N1CCc1ccccc1F` (stereo not drawn) was tested. Which AC50 did it give?
**A.** 0.251 µM (active)

**Q.** How did the AC50 turn out when `O=C(CCCCn1c(=S)[nH]c2ccsc2c1=O)NCc1ccco1` was run?
**A.** 14.1 µM (active)

**Q.** With `Cc1cccc(NC(=O)C2(c3ccc([N+](=O)[O-])cc3)CCCC2)c1` as the molecule, how does the AC50 read?
**A.** 0.891 µM (active)

**Q.** Which AC50 does the source give for `CN(C)c1ccnc(-c2ccccc2C(F)(F)F)n1` here?
**A.** inactive

**Q.** For `CCOC(=O)Cn1c(-c2ccccc2)nc2ccccc2c1=O`, which AC50 is on record?
**A.** 7.08 µM (active)

**Q.** For `CN1C[C@H](c2ccccc2)C(O)([C@]2(c3ccccc3)CN(C)C[C@@H](c3ccccc3)C2=O)[C@H](c2ccccc2)C1` (stereo partly drawn), which activity, negative = inhibition is on record?
**A.** 7.29% [at 11.4 µM]

**Q.** With `CCOC(=O)c1ccc(-c2ccc(CO)o2)cc1` as the molecule, how does the AC50 read?
**A.** 28.2 µM (active)

**Q.** `CCOc1ccc(Cc2nccc3cc(OCC)c(OCC)cc23)cc1OCC` was tested. Which AC50 did it give?
**A.** inactive

**Q.** For `Clc1ccccc1-c1nccc(NCCN2CCOCC2)n1`, which AC50 is on record?
**A.** 5.01 µM (active)

**Q.** Which AC50 does the source give for `Cc1ccc(-c2n[nH]c(=S)n2/N=C/c2cccn2C)cc1` here?
**A.** 14.1 µM (active)

**Q.** Which AC50 does the source give for `CCCCOC(=O)CSc1nnc(-c2cc(OC)c(OC)c(OC)c2)o1` here?
**A.** 15.8 µM (active)

**Q.** How did the AC50 turn out when `CC(C)COP(=O)(c1ccc(N(C)C)cc1)C(O)c1ccccc1F` (stereo not drawn) was run?
**A.** 5.62 µM (active)

**Q.** `CCOc1ccc(C(CC(=O)O)NC(=O)COc2ccccc2)cc1` (stereo not drawn) was tested. Which AC50 did it give?
**A.** inactive

**Q.** How did the activity, negative = inhibition turn out when `CC(=O)Oc1ccc(C(c2ccc(OC(C)=O)cc2)c2ccccn2)cc1` was run?
**A.** -19.5% [at 25.6 µM]

**Q.** Which AC50 does the source give for `N#Cc1nc(-c2ccc(OCc3ccccc3)cc2)oc1NCCN1CCOCC1` here?
**A.** 5.62 µM (active)

**Q.** Which AC50 does the source give for `COc1ccc(NC(=O)N2CC3(CCN(C(=O)c4ccc(OC)cc4)CC3)C2)cc1` here?
**A.** inactive

**Q.** For `Cc1cccc(C(=O)NCN2CCN(c3ccccc3C#N)CC2)c1`, which AC50 is on record?
**A.** inactive

**Q.** For `Cc1[nH]n2c(=O)c3c(nc2c1-c1cccc2ccccc12)CCC3`, which AC50 is on record?
**A.** 8.91 µM (active)

**Q.** Which AC50 does the source give for `N[C@@H](CS(=O)O)C(=O)O` here?
**A.** inactive

**Q.** `COCCCNC(=O)C1CCN(S(=O)(=O)N(CC(C)C)CC(C)C)CC1` was tested. Which AC50 did it give?
**A.** inactive

**Q.** Which AC50 does the source give for `O=C(CCCCC(=O)Nc1c(I)cc(I)c(C(=O)O)c1I)Nc1c(I)cc(I)c(C(=O)O)c1I` here?
**A.** inactive

**Q.** For `COC(=O)[C@@H](NC(=O)Nc1ccc(C(C)=O)cc1)C(C)C`, which AC50 is on record?
**A.** 17.8 µM (active)

**Q.** How did the AC50 turn out when `COc1cccc(-c2[nH]nc3c2C(c2ccsc2)C(C#N)=C(N)O3)c1` (stereo not drawn) was run?
**A.** 0.447 µM (active)

**Q.** With `O=C(CCCN1CC=C(n2c(=O)[nH]c3ccccc32)CC1)c1ccc(F)cc1` as the molecule, how does the activity, negative = inhibition read?
**A.** -2.46% [at 25.6 µM]

**Q.** `O=C(c1cccc(F)c1)N1CCC2(CC1)CCN(c1ccc(-c3ccccc3)cc1)CC2` was tested. Which AC50 did it give?
**A.** inactive

**Q.** With `CCC#CCOCC(=O)Nc1ccccc1` as the molecule, how does the AC50 read?
**A.** inactive

**Q.** With `CCn1c(SCc2cccc(C)c2)nnc1-c1ccccc1` as the molecule, how does the AC50 read?
**A.** 0.501 µM (active)

**Q.** Which AC50 does the source give for `Cc1ccc(S(=O)(=O)O[C@H]2C[C@@H](C(C)(C)C)CC[C@@H]2c2ccccc2)cc1` here?
**A.** 3.16 µM (active)

**Q.** How did the activity, negative = inhibition turn out when `Cn1cnc([N+](=O)[O-])c1Sc1nc(N)nc2c1ncn2[C@H]1C[C@H](O)[C@@H](CO)O1` was run?
**A.** 8.27% [at 11.4 µM]

**Q.** For `CC(C)=NOCc1ccc(-c2cc(-c3ccccc3)no2)cc1`, which activity, negative = inhibition is on record?
**A.** -13.3% [at 11.4 µM]

**Q.** `CC1CCN(C(=O)c2ccc(COc3ccccc3Cl)o2)CC1` was tested. Which AC50 did it give?
**A.** 8.91 µM (active)

**Q.** For `COc1ccc(OC)c(C2C3=C(COC3=O)Nc3cc4c(cc32)OCO4)c1` (stereo not drawn), which AC50 is on record?
**A.** 1.12 µM (active)

**Q.** How did the AC50 turn out when `NNC(=O)CCSc1ccccc1` was run?
**A.** 3.98 µM (active)

**Q.** Which AC50 does the source give for `Clc1ccc(SCc2cc(-c3ccccc3)no2)cc1` here?
**A.** 1.12 µM (active)

**Q.** Which AC50 does the source give for `COC(=O)c1sccc1NC(=O)CSc1ccccc1NS(=O)(=O)c1ccc(Cl)cc1` here?
**A.** 0.794 µM (active)

**Q.** Which activity, negative = inhibition does the source give for `Cc1ccc(C(C)C)n1C(=O)OC(C)(C)C` here?
**A.** 4.81% [at 11.4 µM]

**Q.** How did the AC50 turn out when `c1ccc2nc(C3=NCCN3)ccc2c1` was run?
**A.** inactive

**Q.** With `Cc1ccccc1[C@@H](OCCN(C)C)c1ccccc1` as the molecule, how does the AC50 read?
**A.** inactive

**Q.** How did the activity, negative = inhibition turn out when `O=C(O)Cn1ccnc1[N+](=O)[O-]` was run?
**A.** 4.05% [at 11.4 µM]

**Q.** With `O=C(c1cnccn1)N1CCC2(CCCN(c3ccccc3)C2)CC1` as the molecule, how does the AC50 read?
**A.** 0.501 µM (active)

**Q.** For `[O-][n+]1c(CN2CCCCC2)nc2cccc3c2c1-c1ccccc1-3`, which activity, negative = inhibition is on record?
**A.** 9.09% [at 11.4 µM]

**Q.** Which AC50 does the source give for `CCS(=O)(=O)c1ccc2c(c1)N(S(C)(=O)=O)CC(C(=O)NCCOC)O2` (stereo not drawn) here?
**A.** inactive

**Q.** `CCOC(=O)C1CCCN(C(=O)c2cc3nc(-c4ccc5c(c4)OCO5)cc(C(F)(F)F)n3n2)C1` (stereo not drawn) was tested. Which AC50 did it give?
**A.** 14.1 µM (active)

**Q.** `CCCc1nn2c(=O)c(C(c3ccc(C)cc3)c3c(O)nc4sc(CCC)nn4c3=O)c(O)nc2s1` was tested. Which AC50 did it give?
**A.** inactive

**Q.** How did the activity, negative = inhibition turn out when `NS(=O)(=O)c1cc2c(cc1Cl)=NC(CCC(=O)O)=NS=2(=O)O` was run?
**A.** 22.1% [at 11.4 µM]

**Q.** Which AC50 does the source give for `C#CCSc1nc(Cc2ccc(Cl)cc2)nc2ccccc12` here?
**A.** 0.501 µM (active)

**Q.** For `COc1cc(-c2nnc(COC(=O)c3c4c(nc5ccccc35)CCCC4)o2)cc(OC)c1OC`, which AC50 is on record?
**A.** 1.78 µM (active)

**Q.** Which AC50 does the source give for `CC(=O)OCC1=C(C(=O)O)N2C(=O)[C@@H](NC(=O)CSc3ccncc3)[C@@H]2SC1` here?
**A.** inactive

**Q.** `O=C(O)CNC(=O)[C@@H](CS)Cc1ccccc1` was tested. Which AC50 did it give?
**A.** inactive

**Q.** Which AC50 does the source give for `COCCn1c(=O)c(-c2ccccc2)nc2cnc(Nc3cccc(OC)c3)nc21` here?
**A.** inactive

**Q.** How did the AC50 turn out when `Cc1cc(C)c2c(=O)[nH]c(SCC(=O)N(C)C)nc2n1` was run?
**A.** inactive

**Q.** Which AC50 does the source give for `COc1ccc(NC(=O)CSc2nc3ccccc3cc2Cc2ccccc2)cc1` here?
**A.** 0.0282 µM (active)

**Q.** How did the AC50 turn out when `COc1cc2c(cc1OC)C(C(=O)Nc1ccc3c(c1)OCCO3)C(c1cccnc1)N(C)C2=O` (stereo not drawn) was run?
**A.** inactive

**Q.** Which AC50 does the source give for `C#CCSc1nnc(-c2cc3c(C(F)(F)F)nn(C)c3s2)n1C` here?
**A.** inactive

**Q.** How did the AC50 turn out when `Cc1ccc(-c2cnc(NC(=O)CCC(=O)N3CCCCC3)n2C)cc1` was run?
**A.** inactive
